Bioassay records deposited in PubChem BioAssay by National Center for Advancing Translational Sciences (NCATS).
IL-1B inflam inh – inhibitors of inflammasome signaling (IL-1 beta secretion); THP-1 LPS/ATP IL-1B secretion, AlphaLISA, 16 h; stronger effect = lower value; activity change, % at 57.5 µM; actives 4.7% (n = 360,000); in the data active = activity change below about -50%; inconclusive = mostly about -30% to -49%; also: % is scaled to controls: 0 for no effect and ±100 for the full control effect
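THP-1 cells pretreated 1 hr with compounds (up to 57.5 uM final), then stimulated with LPS (250 ng/mL final) plus ATP (1.25 mM final); secreted IL-1B measured by AlphaLISA after 16 hr, decreased signal indicating inhibition.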
MCF10A rereplic – inducers of DNA re-replication in MCF 10A breast cells; actives 2.9% (n = 350,000); MCF 10A DNA re-replication, Hoechst nuclear intensity, 48 h; Potency, µM (titrated, usually from 46.1 µM), for the others: at the top dose activity, positive = re-replication, usual class: activators; also: potency is read from the fitted curve at half-maximal effect; % of control where 0% means no effect; nearly all actives have a fitted effect of over 50% in size
SW480 rerep – inducers of DNA re-replication in SW480 colon cancer cells. Potency, µM (highest dose often 46.1 µM), for inactives: at the highest dose re-replication activation, actives largely listed as activators. actives 1.8% (n = 340,000). SW480 DNA re-replication, Hoechst DNA content imaging, 48 h; also: potency is read from the fitted curve at half-maximal effect; % of control where 0% means no effect; nearly all actives have a fitted effect of over 55% in size
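First, 250 cells per well were seeded. Next, compound or vehicle (23 nL) was pinned in, plates sat 48 hr at 37 C. Finally Hoechst was added for 40 min before fluorescence scanning.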
VP16 counter – counter-screen for ROR gamma inhibitors: Gal4-VP16 reporter. Drosophila S2 Gal4-VP16 UAS-luciferase, luminescence, 20 h. Potency, µM (highest dose often 53.6 µM), for inactives: at the top dose activity, negative = inhibition, most hits filed as inhibitors. actives 3.5% (n = 310,000). AID 2546;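 also: Gal4-VP16 expression switched on by copper sulfate through the metallothionein promoter; potency is read from the fitted curve at half-maximal effect; % is scaled to controls: 0 for no effect and ±100 for the full control effect; nearly all actives have a fitted effect of over 50% in size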
RORgamma inh – inhibitors of mouse ROR gamma transcriptional activity | Drosophila S2 Gal4-RORgamma UAS-luciferase reporter, 20 h | Potency, µM (top dose mostly 53.6 µM), inactives show at the highest dose activity change, negative = inhibition, usual class: inhibitors | AID 2551 | actives 5.4% (n = 310,000); also: potency is read from the fitted curve at half-maximal effect; % is scaled to controls: 0 for no effect and ±100 for the full control effect; nearly all actives have a fitted effect of over 60% in size
Target sequence (P51450 whole entry, looked up, the tested form may be a part): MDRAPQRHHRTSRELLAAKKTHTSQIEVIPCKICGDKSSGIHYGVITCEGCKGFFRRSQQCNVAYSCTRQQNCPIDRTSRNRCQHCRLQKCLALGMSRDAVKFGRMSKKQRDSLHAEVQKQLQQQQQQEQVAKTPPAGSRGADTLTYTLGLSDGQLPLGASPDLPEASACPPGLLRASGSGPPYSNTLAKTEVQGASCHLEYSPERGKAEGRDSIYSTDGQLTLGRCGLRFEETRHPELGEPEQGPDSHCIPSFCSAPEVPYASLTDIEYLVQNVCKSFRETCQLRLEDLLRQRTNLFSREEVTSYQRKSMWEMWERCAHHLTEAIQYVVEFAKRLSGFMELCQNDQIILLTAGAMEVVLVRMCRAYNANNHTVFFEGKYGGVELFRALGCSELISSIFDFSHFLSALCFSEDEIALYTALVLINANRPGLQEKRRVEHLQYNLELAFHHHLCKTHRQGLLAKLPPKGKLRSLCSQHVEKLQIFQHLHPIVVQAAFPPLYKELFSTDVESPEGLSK
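Drosophila S2 cells stably expressing Gal4-DBD/mouse RORγ fusion under metallothionein promoter plus UAS-luciferase; compound 1 h, then 700 uM CuSO4 induction for 20 h at ambient temperature; inhibition read as reduced luminescence.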
The depositor's hits bear a star; [ ] = remark or other dose. Compounds with a hit are over-represented: about 11% of the library has one in this group of screens. Unless noted, calls follow the shape of the dose curve; as a rule, active = well fitted curve in the direction sought with a large enough effect; inconclusive = small, poorly fitted or top-dose-only effect, or another doubt; inactive = no such curve, though single readings can be large; an effect the other way counts as inactive or inconclusive.

`CCN1C(=NCCCOC(C)C)N[C@@H](CCc2ccccc2)[C@H](C(=O)NCCCOC(C)C)[C@H]1C` gave IL-1B inflam inh -58*, MCF10A rereplic inconclusive, SW480 rerep 5%, VP16 counter -7% and RORgamma inh inconclusive.
For Cc1ccc(-c2csc(NCCc3nc4cc(Cl)c(Cl)cc4n3CCCO)n2)cc1 the results were IL-1B inflam inh -56*, MCF10A rereplic -11% and SW480 rerep -1%.
Screening CCC(C)C(=O)N1c2ccccc2C(=C2SC(C(=O)OC)=C(C(=O)OC)S2)C(=S)C1(C)C (configuration not stated) returned IL-1B inflam inh -59*, MCF10A rereplic -4%, SW480 rerep 9%[9.22 µM], VP16 counter -17% and RORgamma inh -10%.
For O=C(NCc1ccccc1)c1ccc(NC(=O)C2CCCCC2)cc1 the results were IL-1B inflam inh 65, MCF10A rereplic 1% and SW480 rerep -11%.
For COc1ccc(NCc2ccc([N+](=O)[O-])s2)cc1 the results were IL-1B inflam inh -71*, MCF10A rereplic inconclusive, SW480 rerep 65%, VP16 counter inconclusive and RORgamma inh -4%.
Screening Cc1ccc2c(c1)nnn2C1CCN(CC(=O)c2ccc(Cl)cc2)CC1 returned IL-1B inflam inh 8, MCF10A rereplic 6%, SW480 rerep 2%, VP16 counter 4% and RORgamma inh 1%.
For CNCc1c(OCc2ccccc2)ccc2ccccc12 the results were IL-1B inflam inh -86*, MCF10A rereplic -13%, SW480 rerep 1%, VP16 counter -3% and RORgamma inh 24%.
CCOc1ccc(CCN2C(=S)N([C@@H](CC(C)C)CN3CCCC3CN3C(=S)NC[C@@H]3Cc3ccc(O)cc3)C[C@@H]2Cc2ccccc2)cc1 (some centres not stated) was read as IL-1B inflam inh inconclusive, MCF10A rereplic 12% and SW480 rerep inconclusive.
For CCOc1cc2c3c(c1)C1(OCCO1)C(=O)N3C(C)(C)CC2C (configuration not stated) the results were IL-1B inflam inh 8, MCF10A rereplic 13%, SW480 rerep -6%, VP16 counter 1% and RORgamma inh -1%.
CC12CCC(CC1O)C2C(=O)O (configuration not stated) was read as IL-1B inflam inh -26.
For COc1ccccc1-c1cncnc1NCc1cccs1 the results were VP16 counter 6% and RORgamma inh 0%.
Screening COc1ccc(/C=C2\C(=O)ON=C2c2cccc([N+](=O)[O-])c2)cc1 returned VP16 counter 4% and RORgamma inh 5%.
For CCOc1ccc(S(=O)(=O)Nc2cccc(C(=O)NCC(c3ccc(OC)cc3)N3CCOCC3)c2)cc1 (configuration not stated) the results were IL-1B inflam inh 0, MCF10A rereplic 17%, SW480 rerep 1%, VP16 counter 3% and RORgamma inh inconclusive.
Screening Cc1cc(C)cc(NC(=S)N(CCN(C)C)C(C)c2cccnc2)c1 (configuration not stated) returned IL-1B inflam inh 67, MCF10A rereplic 2%, SW480 rerep -5%, VP16 counter 0%[10 µM] and RORgamma inh 11µM*.
For CC(C)=C1C2CCC1C1C(=O)N(NC(=O)COc3ccc(Cl)c(C)c3)C(=O)C21 (configuration not stated) the results were IL-1B inflam inh -68*, MCF10A rereplic 13%, SW480 rerep 20%, VP16 counter -2% and RORgamma inh 26%.
For O=C(NCc1ccco1)c1ccc(F)c(S(=O)(=O)N2CCCCC2)c1 the results were IL-1B inflam inh -17, MCF10A rereplic -48%, SW480 rerep 4%, VP16 counter 7% and RORgamma inh -5%.
Screening O=C(NC(=S)Nc1ccc(Br)cc1)C1CCC1 returned IL-1B inflam inh -12, MCF10A rereplic 2%, SW480 rerep 2%, VP16 counter 7.9µM* and RORgamma inh 6.3µM*.
Screening CC(C)(C)NC(=S)N/N=C/c1cc(Br)c(O)c(Br)c1 returned IL-1B inflam inh 3, MCF10A rereplic 17%, SW480 rerep -6%, VP16 counter inconclusive and RORgamma inh inconclusive.
CC1C2(C)OC(=N)C(C#N)(C(C)O2)C1(C#N)C#N (configuration not stated) was read as IL-1B inflam inh -9, MCF10A rereplic inconclusive, SW480 rerep 1.3µM*, VP16 counter 12% and RORgamma inh -1%.
